# Source: the supplement of paper PMC8728848
# This is one part of a sample in which the strongest signals are shown more often than they occur.
# Legend:
# Test in all cases: glycan array binding signal (z-score within array); higher = stronger binding
# Conditions in all cases: glycan notation: IUPAC condensed, linker removed
# [1] = biological target: Fuc(a1-2)Gal(b1-3)GlcNAc(b1-2)Man(a1-3)[Fuc(a1-2)Gal(b1-3)GlcNAc(b1-2)Man(a1-6)]Man(b1-4)GlcNAc(b1-4)GlcNAc
# In short: (§1)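 Negative Z-scores can be read as non-binding. The Z-score is calculated within each array and then averaged across arrays of one protein sequence at different concentrations or buffers and across linkers. Arrays, 3228 in all, were curated from the Consortium for Functional Glycomics database and kept only where the protein sequence was available.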
# [2] = biological target: Fuc(a1-2)Gal(b1-4)Fuc(a1-3)]GlcNAc(b1-2)Man(a1-3)[Fuc(a1-2)Gal(b1-4)[Fuc(a1-3)]GlcNAc(b1-2)Man(a1-6)]Man(b1-4)GlcNAc(b1-4)GlcNAc
# In short: as §1
# Fuc(a1-2)Gal(b1-4)GlcNAc = biological target: Fuc(a1-2)Gal(b1-4)GlcNAc
# In short: as §1
# [3] = biological target: Fuc(a1-2)Gal(b1-4)GlcNAc(b1-2)Man(a1-3)[Fuc(a1-2)Gal(b1-4)GlcNAc(b1-2)Man(a1-6)]Man(b1-4)GlcNAc(b1-4)[Fuc(a1-6)]GlcNAc
# In short: as §1
# [4] = biological target: Fuc(a1-2)Gal(b1-4)GlcNAc(b1-3)Gal(b1-4)GlcNAc(b1-2)Man(a1-3)[Fuc(a1-2)Gal(b1-4)GlcNAc(b1-3)Gal(b1-4)GlcNAc(b1-2)Man(a1-6)]Man(b1-4)GlcNAc(b1-4)GlcNAc
# In short: as §1
# [5] = biological target: Fuc(a1-2)[Gal(a1-3)]Gal(b1-3)GlcNAc(b1-2)Man(a1-3)[Fuc(a1-2)[Gal(a1-3)]Gal(b1-3)GlcNAc(b1-2)Man(a1-6)]Man(b1-4)GlcNAc(b1-4)GlcNAc
# In short: as §1
# [6] = biological target: Fuc(a1-2)[Gal(a1-3)]Gal(b1-3)GlcNAc(b1-6)GalNAc
# In short: as §1
# [7] = biological target: Fuc(a1-2)[Gal(a1-3)]Gal(b1-4)Glc
# In short: as §1
# [8] = biological target: Fuc(a1-2)[GalNAc(a1-3)]Gal(b1-4)GlcNAc(b1-2)Man(a1-3)[Fuc(a1-2)[GalNAc(a1-3)]Gal(b1-4)GlcNAc(b1-2)Man(a1-6)]Man(b1-4)GlcNAc(b1-4)[Fuc(a1-6)]GlcNAc
# In short: as §1
# [9] = biological target: Fuc(a1-2)[GalNAc(a1-3)]Gal(b1-4)GlcNAc(b1-3)GalNAc
# In short: as §1
# [10] = biological target: Fuc(a1-2)[GalNAc(b1-3)]Gal
# In short: as §1
# [11] = biological target: Fuc(a1-3)[Gal(b1-4)]GlcNAc(b1-2)Man(a1-3)[Fuc(a1-3)[Gal(b1-4)]GlcNAc(b1-2)Man(a1-6)]Man(b1-4)GlcNAc(b1-4)[Fuc(a1-6)]GlcNAc
# In short: as §1
# [12] = biological target: Fuc(a1-3)[Gal3S(b1-4)]Glc
# In short: as §1
# [13] = biological target: Gal(a1-3)Gal(b1-3)GlcNAc(b1-2)Man(a1-3)[Gal(a1-3)Gal(b1-3)GlcNAc(b1-2)Man(a1-6)]Man(b1-4)GlcNAc(b1-4)GlcNAc
# In short: as §1
# [14] = biological target: Gal(a1-4)Gal(b1-3)GlcNAc(b1-2)Man(a1-3)[Gal(a1-4)Gal(b1-3)GlcNAc(b1-2)Man(a1-6)]Man(b1-4)GlcNAc(b1-4)GlcNAc
# In short: as §1
# [15] = biological target: Gal(b1-3)GalNAc(a1-3)[Fuc(a1-2)]Gal(b1-4)GlcNAc
# In short: as §1
# [16] = biological target: Gal(b1-3)GlcNAc(b1-3)Gal(b1-4)GlcNAc(b1-2)Man(a1-3)[Gal(b1-3)GlcNAc(b1-3)Gal(b1-4)GlcNAc(b1-2)Man(a1-6)]Man(b1-4)GlcNAc(b1-4)GlcNAc
# In short: as §1
# [17] = biological target: Gal(b1-3)GlcNAc(b1-3)Gal(b1-4)GlcNAc(b1-6)[Gal(b1-3)GlcNAc(b1-3)]Gal(b1-4)Glc
# In short: as §1
# [18] = biological target: Gal(b1-3)GlcNAc(b1-6)GalNAc
# In short: as §1
# [19] = biological target: Gal(b1-3)[Fuc(a1-4)]GlcNAc
# In short: as §1
# Gal(b1-4)Glc6S = biological target: Gal(b1-4)Glc6S
# In short: as §1
# [20] = biological target: Gal(b1-4)GlcNAc(b1-2)Man(a1-3)Man(b1-4)GlcNAc(b1-4)GlcNAc
# In short: as §1
binder,measurement,setting,value
"InvD YPIII (Yersinia pseudotuberculosis), B1JSC0 (protein) MIKYFSFFKKPEPIVGILPNRQSHHILPTHIRRVAWGTLLLQLFIPLSVSFSPAIAAMKASKADTMVSYSSTEPYVLGSGETVAMVAKKYGITVDELKKINIYRTFSRPFTALTTGDEIDIPRKASPFSVDNNKDNRLSVENTLAGHAVAGATALSNGDVAKSGERMVRSAASNEFNNSAQQWLSQFGTARVQLNINDDFHLDGSAADVLIPLYDNEKSILFTQLGARNKDSRNTVNMGAGVRTFQGNWMYGANTFFDNDLTGKNRRIGVGAEAWTDYLKLSANNYFGITDWHQSRDFIDYNERPANGYDLRAEAYLPSYPQLGGKAMYEKYRGDDVALFGKDNRQKNPHAITAGVNYTPIPLVTIGAEHRAGKGGQNDSNINFQLNYRLGETWQSHIDPSAVAASRTLAGSRYDLVERNNHIVLDYQKQNLVRLSLPDSLAGDPFSQLSVTAQVTATHGLERIDWQSAELMAAGGVLKQTSKNGLEITLPEYQMNRTGGNSYILNAIAYDTQGNASSQASMLITVNAQKINIANSTLVAVPINIEANNSDTSVVTLTLKDDNNIPVTGQDVTFLSPLGTLSAMTDSGNGVYTATLTAGTVSGTTAVSSNINGSALDMTPATVTLNGNSGELSITHSMLVAAPVNIEANGSDTSVVTLTLRDSNNNPVTGQTVTFAGTLGTLGAVTEGSSGVYTATLTAGIMVGTSSITASVNSTALGVTPATVTLNGDSGNLSTTNSTLVAAPVNIEANSSDTSVVTLTLRDNNNNPVTGQTVVFTSTLGTLGNVTEQASGVYTATLTAGTVSGVASLSVSVGGNALGVTPATVTLNGDSGNLSTTNSTLVAAPVNIEANSSDTSVVTLTLRDNNNNPVTGQTVNFAGTLGTLGTVSEGSSGVYTTTLTAGTVAGVASLSVNVGGNALGVTPATVTLNGNSGNLSATNSTLVAAPVNIEANSSDTSVVTLTLRDNNNNPVTGQTVAFTSTLGTLGNVTEQASGVYTATLTAGTVSGVASLSVSVNSNALGVTPATVTLNGDSGNLSTTNSTLVAAPVNIEANSSDTSVVTLTLRDNNNNPVTGQTVAFTSTLGTLGNVTEQASGLYTATLTAGTVSGVASLSVNVGGNALGVTPATVTLNGDSGNLSATNSTLVAAPVNIEANSSDTSVVTLTLRDNNNNPVTGQTVAFTSTLGTLGNVTEQASGLYTATLTAGTVSGVASLSVNVGGTALGVTPATVTLNGDSGNLSTTNSTLVAAPVNIEANSSDTSVVTLTLRDNNNNPVTGQTVAFTSTLGTLGNVTEQASGLYTATLTAGTVSGVASLSVSVNSTALGVTPATVTLNGDSGNLSTTNSTLVAAPVNIEANSSDTSVVTLTLRDNNNNPVTGQTVAFTSTLGTLGNVTEQASGVYTATLTAGTVAGVASLSVNVGGNALGVTPATVTLNGDSGNLSTTNSTLVAAPVNIEANSSDTSVVTLTLRDNNNNPVTGQTVAFTSTLGTLGNVTEQASGVYTATLTAGTVSGVASLSVSVGSSALGVTPATVTLNGDSGNLSTTNSTLVAAPVNIEANNSDTSVVTLTLRDNNNNPVTGQTVAFTSTLGTLGNVTEQASGVYTATLTAGTVSGVASLSVSVNSNALGVTPATVTLNGDSGNLSTTNSTLVAAPVNIEANSSDTSVVTLTLRDNNNNPVTGQTVVFTSTLGTLGNVTEQASGLYTATLTAGTVSGVASLSVSVGGNALGVTGNITLAPGALDAARSILAVNKPSINADDRIGSTITFTAQDAQGNAITGLDIAFMTDLENSQIMTLVDHNDGTYTANINGTQTGIANIAVQSSGATIAGLAATMVTITPGAWNTTQATPVMTVALPITTCQSSSGVYKRYYIGIVTHELYDNYGNEISGILTYNLGAGRYTTVTSQNSSVSGSNGLTRRSNSPVSHFILTSDAYTSQAACYAERIANVNVTITVTAITDDFKTSAVNKVFILGTGSN",glycan array binding signal (z-score),[1],0.001
same,glycan array binding signal (z-score),[2],1.36
same,glycan array binding signal (z-score),Fuc(a1-2)Gal(b1-4)GlcNAc,-0.154
same,glycan array binding signal (z-score),[3],0.037
same,glycan array binding signal (z-score),[4],-0.232
same,glycan array binding signal (z-score),[5],-0.164
same,glycan array binding signal (z-score),[6],0.218
same,glycan array binding signal (z-score),[7],-0.359
same,glycan array binding signal (z-score),[8],0.113
same,glycan array binding signal (z-score),[9],-0.306
same,glycan array binding signal (z-score),[10],0.063
same,glycan array binding signal (z-score),[11],-0.147
same,glycan array binding signal (z-score),[12],-0.259
same,glycan array binding signal (z-score),[13],0.213
same,glycan array binding signal (z-score),[14],0.015
same,glycan array binding signal (z-score),[15],-0.102
same,glycan array binding signal (z-score),[16],-0.358
same,glycan array binding signal (z-score),[17],-0.192
same,glycan array binding signal (z-score),[18],-0.16
same,glycan array binding signal (z-score),[19],-0.119
same,glycan array binding signal (z-score),Gal(b1-4)Glc6S,-0.213
same,glycan array binding signal (z-score),[20],-0.355
